High-throughput results: PubChem BioAssay, Sanford-Burnham Center for Chemical Genomics
Most compounds without a hit are left out; they make up all but 2.5% or so of the library.
Cardio protect = myocardial damage modulation in H9c2 cells | H9c2 cardiomyocytes, H2O2 injury protection, ATPLite, 2 h | 360,000 tested, 0.63% active | protection from H2O2 cell death, % at 20 µM;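 active means compounds giving at least 50% protection of heart cells from peroxide-induced death in the single-dose screen, raw or plate-pattern-corrected value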;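 further: 0% = DMSO wells with peroxide and 100% = DMSO wells without peroxide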
CRFBP-R2 agonist = agonists of human CRF-binding protein/CRF-R2 receptor complex | activation, % at 13.2 µM | 350,000 tested, 0.46% active | HEK293 CRF-R2/CRF-BP, calcium dye fluorescence (FLIPR); percent of saturating CRF peptide response;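 active means activation of at least 50%, plus an integration ratio under a set limit after plate pattern correction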;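 further: plate controls were neutral control wells without compound for no effect and CRF at EC100 for full effect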
hiPSC survival = increases survival of single human iPS cells | 360,000 tested, 0.044% active | survival enhancement, % at 20 µM | hiPSC single-cell survival, ATPlite luminescence; 100% = ROCK inhibitor wells, 0% = DMSO; in the data active means survival enhancement above about 18%;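 further: cells exposed to compounds for 16 hours before the ATP read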
H9c2 TAG inh = inhibitors of triacylglycerol accumulation | inhibition, % at 12.5 µM | 230,000 tested, 0.66% active | H9c2 cells, Nile Red lipid (TAG) fluorescence; cells loaded with 200 µM oleic acid | AID 651582;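 active means pattern-corrected inhibition of lipid staining of at least 50% with the nuclear-stain viability signal not falling by more than 50%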;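 further: 0% = DMSO wells and 100% = triacsin C control wells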
CRFBP-R2 block = antagonists of CRF-binding protein/CRF-R2 receptor complex; AID 588475; inhibition, % at 11.8 µM; 350,000 tested, 0.59% active; HEK293 CRF-R2/CRF-BP, CRF-induced calcium fluorescence;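 active means inhibition of the ligand-induced calcium signal above about 50% at the single tested concentration, limit read from the data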
SKN-1 inh = C. elegans SKN-1 inhibition. 360,000 tested, 0.49% active. C. elegans VP596 Pgst-4::GFP/RFP ratio, acrylamide-induced, 24 h. AID 624304. inhibition, % at 21.8 µM;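 active means interference check ratio from 0.5 to 1.5 plus GFP to RFP signal ratio inhibition reaching or exceeding a fixed threshold, cut at about 30% in these data, passing the limit was not always enough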
Numbers without * were called inactive; / = not tested or not shown.

SMILES	Cardio protect	CRFBP-R2 agonist	hiPSC survival	H9c2 TAG inh	CRFBP-R2 block	SKN-1 inh
CC(C)(C)C(=O)c1c(N)[nH]c(C(=O)c2ccccc2)c1-c1cc2ccccc2nc1Cl	/	/	0.6	/	/	-3.3
CCN(Cc1ccccc1)C(=O)c1cccc(S(=O)(=O)N2CCN(Cc3ccccc3)CC2)c1	-15.5	4.1	-0.4	-7.5	12.2	-0.3
Nc1c(-c2ccc(F)c(F)c2)nc2ncccn12	/	/	/	/	/	2.3
O=C1NC[C@H](CCCCN2CCN(CCC3CCCCC3)C(=O)C2=O)N(CC2CCCCC2)C1=O	/	/	0.2	/	/	15.0
CCc1ccc(O)c(CNCCNCc2cc(CC)ccc2O)c1	18.9	0.3	-4.2	/	-3.9	-24.4
CC(C)Oc1cccc(C(=O)Nc2ccc(CN3CCOCC3)cc2)c1	-0.4	0.8	-3.0	/	-8.0	35.2*
OC[C@@H]1CN(Cc2cccc(C(F)(F)F)c2)C[C@H](n2cnc3c(NC4CC4)ncnc32)O1	-2.8	/	0.9	17.2	/	-2.1
Cn1cc(-c2ccc(C(=O)Nc3cccc(Oc4ccccc4)c3)c3occc23)cn1	-11.3	/	2.6	12.4	/	-8.2
O=C(COc1ccccc1C(=O)c1cnn(-c2ccccc2)c1)Nc1ccc2ccccc2c1	-12.1	14.7	-1.3	/	141.0*	-0.9
CC(C)N(C(=O)[C@H]1CC(CC(=O)NCC23CC4CC(CC(C4)C2)C3)C(=O)N2CCc3c([nH]c4ccccc34)[C@]12C)C(C)C (stereo partly specified)	0.2	-5.0	0.6	43.7	10.8	-13.5
COc1ccc(-c2cc(C(=O)N(C)Cc3ccccc3F)c3ccccc3n2)cc1OC	65.5*	-1.3	1.0	9.9	-6.2	-9.4
Clc1ccccc1/C=C/c1nc(-c2cccnc2)no1	-14.5	0.9	-0.5	-1.0	0.9	38.8*
Cc1[nH]n(-c2cccc3ccccc23)c(=O)c1C=Nc1ccc2[nH]c(=O)[nH]c2c1	6.4	0.1	6.5	/	-3.0	41.1*
O=[N+]([O-])c1ccccc1-c1nc(-c2ccc(Br)o2)no1	-11.9	-1.6	0.3	/	16.6	58.3*
Cc1ccc(S(=O)(=O)N(C)C)cc1NC(=O)COC(=O)Cc1n[nH]c(=O)c2ccccc12	74.7*	1.1	0.0	4.3	-5.7	8.9
Cc1cc(C)c(OCCN(C)Cc2ccccc2)c(Br)c1	-8.6	-0.2	-0.8	-3.1	86.8*	10.1
O=C(NCCc1ccccc1)c1cccc2c1C(=O)c1ccc(N3CCOCC3)cc1S2(=O)=O	18.4	26.4	0.5	30.3	-1.2	-6.1
O=C(O)c1cnc(-c2ccccc2)nc1Sc1ccc(Cl)cc1Cl	-12.7	-2.6	0.2	16.1	96.6*	19.1
COc1ccc(-n2cc(-c3ccccc3)c3c(N4CCOCC4)ncnc32)cc1	58.5*	-2.4	-0.6	-5.5	6.0	0.2
CC(=O)N(C)c1ccc(NC(=O)N2CCOCC2)cc1	1.9	-0.4	-0.3	8.8	0.0	-5.1
CC1CCCN(C(=O)c2ccc(NS(=O)(=O)c3cccc([N+](=O)[O-])c3)cc2)C1 (stereo unspecified)	-4.8	-0.3	-0.4	8.9	-2.0	8.3
CCCCN1C(C)=CC(=C2C(=O)c3ccccc3C2=O)C=C1C	-22.7	-0.9	-2.4	11.4	1.2	38.3*
O=C1NC(=S)S/C1=C/c1ccc(N2CCOCC2)o1	-6.2	52.0*	-0.2	/	-56.5	86.5
COc1ccccc1N1C(C)=CC(=C(C#N)c2nc3ccccc3s2)C=C1C	-5.7	108.5*	-0.6	/	-90.2	3.6
CC1(C)C2CC=C(/C=N/NC(=S)Nc3cccnc3)C1C2 (stereo unspecified)	1.1	1.0	-0.3	-2.4	26.5	2.3
O=C(/C=C/Nc1ccccc1)c1ccccc1	-29.6	-1.3	-4.1	/	2.1	35.6*
Oc1c(Cl)cc(Cl)cc1C=Nc1ccc(N2CCOCC2)cc1	65.3*	2.6	-0.6	/	0.9	53.0
